Results on 47 molecules are retold here after PubChem BioAssay AID1347416 (National Center for Advancing Translational Sciences (NCATS), 2020).

The structures appear in SMILES notation. About 1,600 (39%) of roughly 4,100 compounds were called active. Inconclusive results (about 25%) are left out. Some of the results follow. A number with no mark means an inactive call. Calls come from the whole dose curve; as a rule, active = well fitted inhibition curve with a large enough effect; inconclusive = small, poorly fitted or top-dose-only effect; inactive = no such curve, though single readings can be large or run the other way.
% is set by controls: 0 for no effect and ±100 for the full control effect; potency is the fitted concentration of half-maximal effect.

The nature of the experiment: qHTS Validation assay for Inhibitors of Plasmodium falciparum Dd2 growth in vitro. Note: nearly all actives have a fitted effect of over 70% in size. To be noted: P. falciparum Dd2 in RBCs, SYBR Green growth, 72 h; series mostly up to 28.7 µM; activity change, negative = inhibition: at the top concentration. The procedure, abridged: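 P. falciparum Dd2-infected red blood cells (2.5% hematocrit, 0.3% parasitemia) grown 72 h at 37 °C under 5% O2 with compounds in a titration, 29 uM to 0.5 nM final. Growth read as SYBR Green-1 fluorescence after ~16 h lysis; artesunate 300 nM as positive control.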
(qHTS replaces the single test concentration by a dilution series.)
Regarding `CCc1cccc(NC(c2nnc(-c3ccccc3)o2)c2ccc(F)cc2Cl)c1` (configuration not stated), the Potency was 6.68 µM (active).
On the same count and under the same terms, the value for `Cc1ccc(Cl)cc1N1CCN(Cc2cc3c(cc2O)CCC3)CC1` was 0.188 µM (active); that for `COc1cccc(C2=C(C(C)=O)Sc3nnc(C4CCCCC4)n3N2C(C)=O)c1` was 4.73 µM (active).
Regarding `COCC(=O)N1CCc2nc(-c3ccccc3)nc(-c3ccc(Cl)cc3)c2C1`, the “activity change, negative = inhibition” value is 0%.
As to `O=C(Nc1ccc(F)cc1)N1CCOc2ccc(CN3CCc4ccccc4C3)cc2C1`, the Potency was 8.41 µM (active).
As for `O=C(CN1CCN(C(=O)c2ccco2)CC1)Nc1cc(C(F)(F)F)ccc1Cl`, the Potency was 7.5 µM (active).
`COc1ccc(-n2cc(CNCCCn3ccnc3)c(-c3ccccc3Cl)n2)cc1`: the Potency was 3.35 µM (active).
As for `CC(C)Cn1c(-c2ccco2)nc2c(c(=O)c3ccccc3n2C)c1=O`, the Potency is 9.44 µM (active).
Regarding `CC(OC(=O)c1ccc(OCC2CCCO2)cc1)C(=O)N(C)Cc1ccccc1` (configuration not stated), the “activity change, negative = inhibition” value was -9.4%.
For `CCOC(=O)C1=Nc2ccccc2C1=[N+]=[N-]`, the Potency was 4.22 µM (active).
For `O=c1c(-c2ccc(Br)cc2)coc2c(CN3CCCCC3)c(O)ccc12`, the Potency was 2.11 µM (active).
Consider `Cc1ccc(-c2c(C(=O)N/N=C/c3cccc(Cl)c3)nnn2-c2nonc2N)cc1`, for which the Potency is 0.237 µM (active).
Still for that read-out and setting: the value for `Cc1cccc(NC2=C(NC(=O)c3ccccc3)C(=O)c3ccccc3C2=O)c1` was 0.944 µM (active); that for `OCCNc1nc(Nc2ccc(Br)cc2)nc2ccccc12` was 2.66 µM (active).
Take `Cc1cc(NC(=O)c2cc(-c3ccco3)on2)nn1Cc1ccc(Cl)cc1`: the Potency was 8.41 µM (active).
Same read-out and setting: the value for `Cc1cc(N2CCN(C)CC2)nc2ccc(NC(=O)Nc3cccc(Cl)c3)cc12` was 4.22 µM (active).
As to `N[C@@H]1CN(c2ncccn2)C[C@H]1CO`, the “activity change, negative = inhibition” value is 0%.
`CCOC(=O)c1cccc(NC(=O)CCn2c(-c3ccc(F)cc3)cc(C(=O)OCC)c2C)c1`: the Potency was 0.075 µM (active).
The same measure, in the same setting: the value for `O=C(Nc1cc(C(F)(F)F)cc(C(F)(F)F)c1)Nc1cnn(-c2ccc([N+](=O)[O-])cc2)c1C(F)(F)F` was 6.68 µM (active); that for `CC(C)c1nc2c(c(-c3ccc(O)cc3)n1)CCN(Cc1ccccc1C(F)(F)F)CC2` was 4.73 µM (active).
In the case of `COc1cc(C(=O)OCC(=O)N2CCCCC2C)cc(NC(=O)c2cccs2)c1OC` (configuration not stated), the Potency is 0.473 µM (active).
On the same count and under the same terms, the value for `CN(C)CCNC(=O)c1cc(-c2ccccc2F)cc2c1OCCN2Cc1cccnc1` was 6.85 µM (active).
`CCCOc1cccc(C(=O)Nc2ccc(-c3cc4ccccc4oc3=O)c(C)c2)c1`: the “activity change, negative = inhibition” value was -6.71%.
In the case of `CCOC(=O)C1CCN(C(=O)Cn2cnc3sc(C)c(S(=O)(=O)N4CCOCC4)c3c2=O)CC1`, the “activity change, negative = inhibition” value was 54.6%.
On to `COC(=O)c1ccc(Nc2nnc(-c3ccc(C)c(S(=O)(=O)N4CCN(C)CC4)c3)c3ccccc23)cc1`, for which the Potency was 8.41 µM (active).
Take `COc1ccc(-c2ccc3nnc(CNC(=O)Cc4cccc(F)c4)n3n2)cc1`: the “activity change, negative = inhibition” value is 38.7%.
For the molecule `Cc1noc(C)c1CSc1nc2sc3c(c2c(=O)n1C)CCCC3`, the Potency is 8.41 µM (active).
Regarding `CC(=O)N1CCN([C@H]2[C@@H]3OC[C@@H](O3)[C@@H](NC(=O)Nc3ccc(F)cc3)[C@@H]2O)CC1`, the “activity change, negative = inhibition” value is 41.4% [at 43.1 µM].
`O=C(c1ccsc1)N1CCN(c2nnc3ccc(C(F)(F)F)cn23)CC1`: the “activity change, negative = inhibition” value was -20.5%.
In the case of `CCCOc1cccc(C2c3c(oc4ccc(F)cc4c3=O)C(=O)N2Cc2ccc3c(c2)OCO3)c1` (configuration not stated), the “activity change, negative = inhibition” value was 2.36%.
As for `Cc1ccccc1OCCn1cc(C(=O)c2ccco2)c2ccccc21`, the Potency is 5.31 µM (active).
As to `COc1cc(C2CC(=O)N(Cc3ccc(F)cc3)c3ccccc3S2)cc(OC)c1OC` (configuration not stated), the Potency is 2.11 µM (active).
Consider `OC(CN1CCC(Cc2ccc(F)cc2)CC1)c1ccc(Cl)cc1` (configuration not stated), for which the “activity change, negative = inhibition” value is -97.7%.
On the same count and under the same terms, the value for `O=C(c1ccc(F)cc1)N1CCn2c(nnc2-c2ccccc2)C1` was 0% [at 43.1 µM].
Regarding `Cn1cc(C(=O)NCCN2CCN(c3cccc(Cl)c3)CC2)c2c3ccccc3n(C)c2c1=O`, the Potency was 4.73 µM (active).
For the molecule `Cc1ccc(-n2c(C)cc(C(=O)OCC(=O)N(C)C3CCS(=O)(=O)C3)c2C)cc1` (configuration not stated), the Potency was 4.73 µM (active).
For the molecule `Cc1cccc(C(=O)NCCc2ncc(C)n2C2CC2)c1`, the “activity change, negative = inhibition” value is -5.93%.
In the case of `COc1cc2c(Nc3ccc(Br)cc3F)ncnc2cc1OCC1CCN(C)CC1`, the Potency is 5.96 µM (active).
Same read-out and setting: next, `CC(C)COc1ccc(C(=O)N/C(=C\c2cccc([N+](=O)[O-])c2)C(=O)OC(C)C)cc1`: 0.531 µM (active).
Still for that read-out and setting: next, `O=c1oc2c(CN3CCOCC3)c(O)ccc2cc1-c1ccccc1`: 9.44 µM (active).
As for `O=C(NCCN1CCCCC1)c1ccc(-c2nnc3ccc(NC(=O)C4CCC4)cn23)cc1`, the Potency was 13.3 µM (active).
Take `Cc1ccc(C)c(OCCn2cc(C(=O)c3ccco3)c3ccccc32)c1`: the Potency is 5.31 µM (active).
Regarding `Cc1ccc(Nc2cc(=O)oc3ccccc23)c(C)c1`, the “activity change, negative = inhibition” value is -20.1%.
With `Cc1cccc(OCC2(CNCc3cccnc3)C[C@@H](O)[C@@H](O)C2)n1` (some centres not stated), the “activity change, negative = inhibition” value was 26.5%.
As to `CC(C)Cc1nc2nccc(-c3cccs3)n2n1`, the “activity change, negative = inhibition” value is 4.53%.
Turning to `COc1ccc(C(=O)N2CCCC3(C2)NC(=O)N(Cc2cccc(Cl)c2)C3=O)cc1F` (configuration not stated), the “activity change, negative = inhibition” value is -22%.
On to `CCOCc1cc(CN2CCN(c3ccccc3OC)CC2)c(O)c2ncccc12`, for which the Potency is 5.96 µM (active).
